Compound activity (PubChem)
A selection: hits, their analogues and other compounds. The true share with any hit is near 3.1%.
Beta cell apopt – blocks beta cell apoptosis; protection from apoptosis, % (test concentration not listed); hit rate 0.8% among 300,000; INS-1E cytokine-induced death, ATP luminescence, 48 h; percent of positive-control rescue, neutral wells zero;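 active = Every replicate reaches about 75%, or at least half do and their mean reaches it too, limit read from the data; inconclusive = At least half of replicates reach the limit but their mean does not; inactive = Under half of replicates reach the limit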;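 also: 0% = cytokine-treated negative control wells and 100% = positive control rescue; higher means more ATP so stronger rescue from cytokine killing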
CSC inhib – cancer stem cell inhibition | cancer stem cell-like cells viability, luminescence | inhibition, % at 7.5 µM | hit rate 1.1% among 300,000; in the data active = inhibition above about 75%; inconclusive = no clear call, values can overlap the other calls; tested in HMLE shEcad cells
PP1 counter – PP1-alpha (human) inhibition in PP5 counter-screen; AID 2235; inhibition, % at 6.7 µM; hit rate 0.9% among 320,000; purified PP1alpha, OMFP fluorescence; P62136;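 active = inhibition above the mean inhibition of all tested compounds plus 3 SD, computed separately for each screening campaign, cut at about 15% in these data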
SKKanGAS inh – blocks kanamycin growth of S. pyogenes SKKanGAS strain | BacTiter-Glo, 6 h | inhibition, % at 7.5 µM | hit rate 1.3% among 300,000;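 active = mean replicate score, as percent of positive control median, at least 50; inconclusive = mean below 50 but one replicate at or above 50; inactive = mean and every replicate below 50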;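 also: strain carries kanamycin resistance gene driven by streptokinase promoter and grows in 40 µg/ml kanamycin; loss of luminescence reflects streptokinase promoter inhibition or plain growth inhibition; 0% = median of DMSO wells and 100% = positive control at its reference dose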
PP5 primary – blocks human protein phosphatase 5 activity; P53041; purified PP5c, OMFP substrate fluorescence; inhibition, % at 6.7 µM; hit rate 0.18% among 320,000;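 active = inhibition above the campaign's mean inhibition across all tested compounds plus 3 SD, cut at about 9.5% in these data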;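 also: 0% = DMSO only and 100% = 100 µM cantharidin control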
Target sequence (P53041 whole entry, looked up): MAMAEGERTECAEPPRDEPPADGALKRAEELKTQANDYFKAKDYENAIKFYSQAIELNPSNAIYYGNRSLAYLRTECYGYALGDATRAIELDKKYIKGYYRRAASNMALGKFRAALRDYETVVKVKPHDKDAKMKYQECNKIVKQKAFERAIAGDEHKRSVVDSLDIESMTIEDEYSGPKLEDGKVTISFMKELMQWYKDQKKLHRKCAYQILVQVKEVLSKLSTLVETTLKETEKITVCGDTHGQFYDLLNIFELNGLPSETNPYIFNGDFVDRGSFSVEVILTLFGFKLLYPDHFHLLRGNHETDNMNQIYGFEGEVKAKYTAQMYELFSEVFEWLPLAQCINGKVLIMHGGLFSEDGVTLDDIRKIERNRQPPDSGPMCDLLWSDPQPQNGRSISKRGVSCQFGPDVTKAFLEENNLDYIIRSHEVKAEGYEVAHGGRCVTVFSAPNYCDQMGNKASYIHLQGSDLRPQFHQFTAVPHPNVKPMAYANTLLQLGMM
PP5 conf – confirmation of human PP5 phosphatase inhibitors | hit rate 22% among 460 | shares compounds with PP5 primary | Purified PP5, fluorogenic phosphatase substrate, fluorescence | inhibition, % at 6.7 µM; in the data active = inhibition above about 9.5%
PP1 inh counter – PP1 phosphatase inhibition, counter-screen for PP5 inhibitors | inhibition, % at 6.7 µM | PP1 enzyme, fluorescent phosphatase substrate | hit rate 4% among 460 | shares compounds with PP5 primary; in the data active = inhibition above about 16%
PP1 confirm – confirmation of human PP1 phosphatase inhibitors. shares compounds with PP1 counter. purified PP1alpha, OMFP substrate fluorescence. inhibition, % at 6.7 µM. hit rate 52% among 1,900;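 active = mean PP1 inhibition above a set limit taken from the earlier primary screen, cut at about 15% in these data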
PP5 inh counter – inhibits human PP5 phosphatase in PP1 counter-screen | hit rate 4% among 1,900 | inhibition, % at 6.7 µM | shares compounds with PP1 counter | purified PP5c, OMFP fluorescence;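 active = mean PP5 inhibition over triplicate wells above about 9.5% taken from the earlier PP1 screen, limit read from the data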
* marks the source's active call; other numbers are inactive results.

Screening O=C(O)C1C2CCC(O2)C1C(=O)Nc1cccc(Br)c1 (centres undefined) returned Beta cell apopt -5, CSC inhib 1, PP1 counter 69*, SKKanGAS inh 2, PP5 primary 69*, PP1 confirm 9 and PP5 inh counter 19*.
Screening N/C(=N\[N+](=O)[O-])N1CCN(C(=O)c2ccccn2)CC1 returned Beta cell apopt -5, CSC inhib -6, PP1 counter -9, SKKanGAS inh 2 and PP5 primary -7.
`CN(Cc1c[nH]c2ccccc12)C1CCCCC1` gave Beta cell apopt 102*, CSC inhib -14, PP1 counter 2, SKKanGAS inh -11 and PP5 primary 0.
Screening O=C(N/N=C/c1c(O)n(Cc2ccc(F)cc2)c(=O)[nH]c1=O)c1ccccc1O returned Beta cell apopt -2, CSC inhib 42, PP1 counter 21*, SKKanGAS inh 97*, PP5 primary 4, PP1 confirm 10 and PP5 inh counter -2.
For S=C1NC2(CCCCC2)NC12CCCCC2 the results were Beta cell apopt -6, CSC inhib -4, PP1 counter -1, SKKanGAS inh 1 and PP5 primary 0.
Screening CCCCn1c(NC(=O)c2ccco2)c(C(=O)OCC)c2nc3ccccc3nc21 returned Beta cell apopt -18, CSC inhib 11, PP1 counter 5, SKKanGAS inh 15, PP5 primary 9.6*, PP5 conf 37* and PP1 inh counter 8.
`CCc1nc2ccc(Br)cc2c(=O)n1-c1ccccc1C(F)(F)F` gave Beta cell apopt 2, CSC inhib -1, PP1 counter 3, SKKanGAS inh 10 and PP5 primary 4.
Screening CCc1c(-c2ccccc2)nc2ccccc2c1C(=O)N1CCC2(CC1)OCCO2 returned Beta cell apopt -7, CSC inhib -19, PP1 counter -3, SKKanGAS inh 0 and PP5 primary 1.
For Cc1cc(O)c2c(c1)C(=O)C13C(=C2O)C(=O)[C@H]2[C@@H](O)[C@@H]1[C@H]1[C@H](O)[C@@H]3C(=O)C3=C(O)c4c(O)cc(C)cc4C(=O)C312 (some centres undefined) the results were Beta cell apopt 106*, CSC inhib 73, PP1 counter 40*, PP5 primary 3, PP1 confirm 34* and PP5 inh counter -2.
`COC(=O)C1=C(c2ccc(-c3ccccc3)c(F)c2)C[C@@H]2CC[C@H]1N2C(=O)NCc1cccc2ccccc12` gave Beta cell apopt 12, CSC inhib 16, PP1 counter 23*, PP5 primary 3, PP1 confirm 4 and PP5 inh counter 2.
CN1C[C@H](CO)C=C2c3cccc4[nH]cc(c34)C[C@H]21 was read as Beta cell apopt -2, CSC inhib -7, PP1 counter 32*, SKKanGAS inh 1, PP5 primary 4, PP1 confirm -3 and PP5 inh counter 1.
Screening O=C(O)c1cc[c]([Hg][Cl])cc1 returned Beta cell apopt 1, CSC inhib -5, PP1 counter -1 and PP5 primary 0.
For COc1ccc(Cn2c(N)c(C(=O)NCc3ccco3)c3nc4ccccc4nc32)cc1 the results were Beta cell apopt -10, CSC inhib 10, PP1 counter 6, SKKanGAS inh 16, PP5 primary 11*, PP5 conf 11* and PP1 inh counter 4.
O=C(c1ccc(Cl)cc1)C1CCCN(Cc2ccc3nonc3c2)C1 (centres undefined) was read as Beta cell apopt 2, CSC inhib 20, PP1 counter -3, SKKanGAS inh 0 and PP5 primary 6.
`CCOc1ccccc1-n1c(O)c(C=Nc2ccc(N(CC)CC)cc2)c(=O)[nH]c1=O` gave Beta cell apopt 8, CSC inhib inconclusive, PP1 counter -3, SKKanGAS inh 1, PP5 primary 12*, PP5 conf 0 and PP1 inh counter 0.
Screening Clc1ccc(COC(Cn2ccnc2)c2ccc(Cl)cc2Cl)c(Cl)c1 (centres undefined) returned Beta cell apopt 11, CSC inhib 102*, PP1 counter 23*, SKKanGAS inh 108*, PP5 primary 2, PP1 confirm 27* and PP5 inh counter 2.
`COC(=O)C1=C(c2ccc(Cl)c(C(F)(F)F)c2)C[C@@H]2CC[C@H]1N2C(=O)NCCOc1ccccc1Cl` gave Beta cell apopt 2, CSC inhib 46, PP1 counter 2 and PP5 primary 6.
`Cc1[nH]c2ccc(OC(F)(F)F)cc2c1CCNCc1ccc(Cl)cc1` gave Beta cell apopt 21, CSC inhib 104* and SKKanGAS inh 17.
Screening CN1C(=O)N(C)C(=O)C2(Cc3cc(NC(=O)c4ccc(F)cc4)ccc3N3CCCC32)C1=O (centres undefined) returned Beta cell apopt -8, CSC inhib 8, PP1 counter -2, SKKanGAS inh -2 and PP5 primary -3.
For CC(=O)NC(Cc1ccc(N(CCCl)CCCl)cc1)C(=O)NC(CC(C)C)C(=O)O (centres undefined) the results were Beta cell apopt 6, CSC inhib 12, PP1 counter 1, SKKanGAS inh 28 and PP5 primary 2.
Screening Cc1ccc(OP(N)(=O)Oc2ccc(C)cc2)cc1 returned Beta cell apopt -6, CSC inhib -19, PP1 counter 1, SKKanGAS inh 1 and PP5 primary 0.
Screening COC(=O)C1=C(c2cccc(OCc3ccccc3)c2)C[C@@H]2CC[C@H]1N2C(=O)NCc1ccc(C(C)(C)C)cc1 returned Beta cell apopt 15, CSC inhib 29, PP1 counter 20*, PP5 primary 6, PP1 confirm 2 and PP5 inh counter -1.
`Cc1nn(Cc2ccccc2)c(C)c1C(=O)OCC(=O)Nc1cccc(S(N)(=O)=O)c1` gave Beta cell apopt 1, CSC inhib 10, PP1 counter -1, SKKanGAS inh -5 and PP5 primary -1.
For CC(C)[C@H]1C(=O)N2CCC[C@H]2[C@]2(O)O[C@](NC(=O)[C@@H]3C=C4c5cccc6[nH]cc(c56)C[C@H]4N(C)C3)(C(C)C)C(=O)N12 the results were Beta cell apopt 4, CSC inhib -4, PP1 counter 1 and PP5 primary 5.
